Bioassay records as filed in PubChem BioAssay.
MEX-5 binding: MEX-5 zinc finger RNA-binding disruptors – biochemical, C. elegans, fluorescence polarization, MLPCN library, primary screen; activity score (negative = inhibition of binding), % at 10 µM; MEX-5/FITC-TCR2 RNA binding; active compounds read low; 300,000 tested, 0.38% active;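 active = inhibition past about -25% in most replicates, and total fluorescence under double the plate's negative control median, limit read from the data; inconclusive = replicates evenly split on the limit, or fluorescence at least double controls; inactive = too little inhibition in most replicates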
EBV gp42 inh: Epstein-Barr virus gp42 inhibitors, primary screen, biochemical, uHTS, fluorescence polarization; Glycoprotein 42 (Epstein-Barr virus (strain AG876)), Q1HVG2; Fluorescence polarization binding assay, mP read-out; inhibition, % (tested at 21.74 µM); 220,000 tested, 0.42% active; AID 1085, 2008; in the data active = inhibition above about 50%
Target sequence (Q1HVG2 whole entry, looked up): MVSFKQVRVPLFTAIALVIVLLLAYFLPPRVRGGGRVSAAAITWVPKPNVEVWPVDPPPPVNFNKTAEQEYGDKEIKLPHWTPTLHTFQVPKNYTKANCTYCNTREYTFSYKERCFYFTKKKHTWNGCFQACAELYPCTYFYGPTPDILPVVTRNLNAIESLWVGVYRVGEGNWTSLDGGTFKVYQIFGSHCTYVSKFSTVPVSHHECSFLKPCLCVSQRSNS
BCLXL inh: inhibitors of human Bcl-xL, primary screen, biochemical, fluorescence polarization, HTS | GST-Bcl-xL / FITC-Bim BH3 peptide fluorescence polarization | inhibition, % at 10.9 µM | 320,000 tested, 0.7% active | Bcl-2-like protein 1 (Homo sapiens), Q07817;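 active = inhibition above the mean of all tested compounds plus 3 SD, cutoff set per campaign, cut at about 30% in these data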;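 also: inhibitors lower millipolarization by displacing the labeled peptide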
Target sequence (Q07817 whole entry, looked up): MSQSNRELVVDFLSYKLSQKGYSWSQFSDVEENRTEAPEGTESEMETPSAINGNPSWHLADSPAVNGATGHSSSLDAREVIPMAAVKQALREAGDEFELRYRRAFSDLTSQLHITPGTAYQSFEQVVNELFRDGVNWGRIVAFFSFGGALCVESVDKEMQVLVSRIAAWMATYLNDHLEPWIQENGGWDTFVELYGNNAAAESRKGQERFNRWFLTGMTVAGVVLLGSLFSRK
MCL1 BIM primary: inhibitors of MCL1 binding to BIM-BH3, primary screen, biochemical, fluorescence polarization | 320,000 tested, 0.68% active | AID 2057, 2009 | Induced myeloid leukemia cell differentiation protein Mcl-1 (Homo sapiens), Q07820 | inhibition, % at 10.9 µM | GST-MCL1 / FITC-Bim-BH3 fluorescence polarization;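 active = inhibition above the mean inhibition of all tested compounds plus 3 SD, set per campaign, cut at about 40% in these data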;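 also: higher means more loss of mP so more displacement of Bim peptide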
GLD-1 TGE inh: GLD-1/TGE RNA complex disruptors, primary screen, biochemical, fluorescence polarization. Female germline-specific tumor suppressor gld-1 (Caenorhabditis elegans), Q17339. purified GLD-1 + fluorescein TGE RNA. inhibition, % at 5.96 µM. 320,000 tested, 0.44% active. AID 2280, 2010;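 active = percent inhibition above a per-plate cutoff, the plate mean of test compounds plus 3 SD, cut at about 30% in these data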
Bcl-xL conf: Bcl-xL inhibitors blocking Bim BH3 binding, confirmation, counter-screen for MCL1 inhibitor project, biochemical, fluorescence polarization; shares compounds with MCL1 BIM primary; GST-Bcl-xL / FITC-Bim BH3 peptide FP binding; inhibition, % at 10.9 µM; 1,700 tested, 54% active; AID 2166, 2009;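 active = inhibition above a cutoff equal to the mean inhibition of all tested compounds plus 3 SD, cut at about 30% in these data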
MCL1 BIM confirm: inhibitors of MCL1 binding to BIM-BH3, confirmation, biochemical, fluorescence polarization, triplicate | shares compounds with MCL1 BIM primary | GST-MCL1 / FITC-Bim-BH3 fluorescence polarization | inhibition, % at 10.9 µM | 1,700 tested, 61% active | AID 2168, 2009;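 active = inhibition above the average of all tested compounds plus 3 SD, cut at about 40% in these data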
Large screens that a line does not name were inactive (follow-up assays come after a bar, where shown); ! = repeats disagree. An excerpt weighted towards active compounds, which were near 1.3% of everything screened.

CCCCn1c(O)c(/C(C)=N/NC(=O)Nc2ccccc2)c(=O)[nH]c1=O	none (no result: MEX-5 binding)
C[C@]12CCC3C(CC[C@H]4C[C@@H](O)CC[C@]34C)C1C[C@H](Br)[C@@H]2O (stereo not given in full)	none (no result: MEX-5 binding, EBV gp42 inh, BCLXL inh, MCL1 BIM primary)
CN1CCN(S(=O)(=O)c2cnc(Cl)c(Br)c2)CC1	none
COC(=O)C1=C(c2ccc(S(C)(=O)=O)cc2)C[C@@H]2CC[C@H]1N2C(=O)NCc1cccc2ccccc12	none (no result: EBV gp42 inh)
O=C1NC(=O)C2=Cc3ccc(O)cc3OC2(O)N1 (stereo not given)	EBV gp42 inh 89.9 (no result: MEX-5 binding, BCLXL inh, MCL1 BIM primary, GLD-1 TGE inh)
O=[N+]([O-])c1ccc(N2CCCCCC2)c2nonc12	MEX-5 binding inconclusive, BCLXL inh 132.1, MCL1 BIM primary 149.5, GLD-1 TGE inh 137.7 (no result: EBV gp42 inh) | Bcl-xL conf 107.7 | MCL1 BIM confirm 113.4
COc1cccc(C2(O)CCN(CC(=O)Nc3nc(C)cs3)CC2)c1	MEX-5 binding -51.2
Cc1cc(C=C2C(=O)NC(=S)NC2=O)c(C)n1-c1ccc2c(c1)OCO2	EBV gp42 inh 60.6
CCOC(=O)c1ccccc1C(=O)OCC	BCLXL inh 62.7, MCL1 BIM primary 73.5, GLD-1 TGE inh 43.3 (no result: EBV gp42 inh) | Bcl-xL conf 59.8 | MCL1 BIM confirm 72.3
COc1ccc(-n2c(O)c(C(C)=NCCc3c[nH]c4ccccc34)c(=O)[nH]c2=O)cc1	none
O=C1NC(=O)N(Cc2ccccc2)C(=O)/C1=C\c1ccco1	MEX-5 binding -30.2
COc1ccc(OC)c(N=Cc2c(O)n(Cc3ccccc3)c(=S)[nH]c2=O)c1	MEX-5 binding -47.0
COc1ccc(OC)c(N2C(=O)NC(=O)/C(=C\c3ccc([N+](=O)[O-])s3)C2=O)c1	MEX-5 binding -39.7
CC/C(=C\C=C\[C@@H]1C=C[C@@H]2CCC[C@H]2[C@@H]1C(=O)c1ccc[nH]1)[C@@H]1O[C@@H]([C@@H](C)C(=O)O)CC[C@@H]1C	MEX-5 binding inconclusive, BCLXL inh 34.5
CCC(C)c1ccc(N2C(=O)NC(=O)/C(=C/c3cccn3CCOc3ccc(C)cc3)C2=O)cc1 (stereo not given)	BCLXL inh 80.4, MCL1 BIM primary 112.5 | Bcl-xL conf 42.4 | MCL1 BIM confirm 52.5
O=c1[nH]c(=O)n(-c2ccc(F)cc2)c(O)c1/C=C1\C=Nc2ccccc21	MEX-5 binding -36.5 (no result: EBV gp42 inh)
CC(C)(C)OC(=O)c1c(N)n(Cc2ccco2)c2nc3ccccc3nc12	BCLXL inh 53.5, MCL1 BIM primary 40.8, GLD-1 TGE inh 48.1
CCC(=O)OC(Cc1ccccc1)(c1ccccc1)[C@H](C)CN(C)C (stereo not given in full)	none (no result: MEX-5 binding, EBV gp42 inh, BCLXL inh, MCL1 BIM primary)
C=CC[C@@H](CC/C=C/C=C/CC/C=C\[C@@H]1CSC([C@@H]2C[C@@H]2C)=N1)OC	none (no result: MEX-5 binding, EBV gp42 inh, BCLXL inh, MCL1 BIM primary)
COCCNC(=O)c1c(N)n(Cc2ccco2)c2nc3ccccc3nc12	none
Cc1cc(C=C2C(=O)NC(=O)NC2=O)c(C)n1-c1ccc2c(c1)OCO2	none
COC(=O)C1=C(c2ccc(F)cc2F)C[C@@H]2CC[C@H]1N2C(=O)NCc1ccc(F)cc1	none (no result: MEX-5 binding, EBV gp42 inh)
O=c1[nH]c(=O)n(-c2ccccc2F)c(O)c1/C=C1\C=Nc2ccccc21	none (no result: EBV gp42 inh)
O=c1[nH]c(=O)n(CC2CCCO2)c(O)c1/C=C1\C=Nc2ccccc21 (stereo not given)	MEX-5 binding -35.7!
CCCCS(=O)(=O)N1CCN(C(=N)N[N+](=O)[O-])CC1	none
COC(=O)C1=C(c2cccc(OCc3ccccc3)c2)C[C@@H]2CC[C@H]1N2C(=O)NCc1ccc2[nH]ccc2c1	none (no result: MEX-5 binding, EBV gp42 inh)
COc1ccc(N=Cc2c(O)n(CC3CCCO3)c(=O)[nH]c2=O)cc1 (stereo not given)	none
COc1ccc(N=Cc2c(O)n(Cc3ccccc3)c(=S)[nH]c2=O)c(OC)c1	MEX-5 binding -57.5, EBV gp42 inh 89.8
C[C@]12CCC3C(CC[C@H]4C[C@@H](O)CC[C@]34C)C1C/C(=N/O)[C@@H]2O (stereo not given in full)	none (no result: MEX-5 binding, EBV gp42 inh, BCLXL inh, MCL1 BIM primary)
COC(=O)C1=C(c2ccc(F)cc2F)C[C@@H]2CC[C@H]1N2C(=O)NCCOc1ccccc1	MCL1 BIM primary 119.1 (no result: MEX-5 binding, EBV gp42 inh) | Bcl-xL conf inactive | MCL1 BIM confirm inactive
Cc1ccccc1NC(=O)Cc1nc(COC(=O)Cc2ccccc2)cs1	BCLXL inh 151.6, MCL1 BIM primary active, GLD-1 TGE inh 136.7 (no result: MEX-5 binding, EBV gp42 inh) | Bcl-xL conf inactive | MCL1 BIM confirm inactive
CN(C)[C@@H]1C(=O)C(C(N)=O)=C(O)[C@@]2(O)C(=O)C3=C(O)c4c(O)cccc4[C@@](C)(O)[C@H]3C[C@@H]12	MEX-5 binding -58.7, BCLXL inh 43.1, MCL1 BIM primary 90.0 (no result: EBV gp42 inh)
Cc1ccc(-n2c(O)c(C=Nc3ccc(S(=O)(=O)N(C)C)cc3)c(=O)[nH]c2=O)cc1	none
CCN(CC)c1ccc(/C=C2/C(=O)NC(=O)N(CC3CCCO3)C2=O)cc1 (stereo not given)	BCLXL inh 52.3, MCL1 BIM primary 50.3 | Bcl-xL conf inactive | MCL1 BIM confirm inactive
CCN(CC)C(=O)Cn1cc(C=C2C(=O)N(C)C(=O)N(C)C2=O)c2ccccc21	MEX-5 binding inconclusive (no result: EBV gp42 inh)
COc1ccc(Cn2c(O)c(C=Nc3c(C)n(C)n(-c4ccccc4)c3=O)c(=O)[nH]c2=O)cc1	none
CCCC(=O)NC(Oc1ccc(C(C)=O)cc1)C(Cl)(Cl)Cl (stereo not given)	EBV gp42 inh 62.9
O=C(COc1ccc(Cl)cc1)N1CCN(C/C=C/c2ccccc2)CC1	none
CN1C(=O)C(=Cc2sc(=O)n(-c3ccccc3)c2N2CCCCC2)C(=O)N(C)C1=O	MEX-5 binding -46.4 (no result: BCLXL inh, MCL1 BIM primary, GLD-1 TGE inh)
O=c1[nH]c(=O)n(Cc2ccccc2)c(O)c1/C=C1\C=Nc2ccccc21	MEX-5 binding inconclusive, EBV gp42 inh 89.9
O=C(COC(=O)Cc1ccccc1)Nc1cccnc1Cl	none
C=Cn1ccnc1P(=S)(c1ccc(Cl)cc1)c1nccn1C=C	none
Cc1ccc(OC(F)F)c(N2C(=O)C3C4CCC(O4)C3C2=O)c1 (stereo not given)	none (no result: MEX-5 binding, EBV gp42 inh)
O=[N+]([O-])c1ccc(N2CCCCC2)c2ncccc12	none
